Assay [1] can be described thus: resazurin metabolic signal in HepG2 cells – cell-based, resazurin fluorescence, 24 h, PK04 Diversity Set, profiling panel (AID 1172). The conditions noted are these: HepG2 viability, higher = more signal. On the technique in general: Alamar Blue is a resazurin reagent that responds to reducing activity.
Assay [2] can be described thus: budding yeast growth changes without added modifier – OD600, strain BY4716, 24 h, basal condition, primary screen (AID 1173). The conditions noted are these: S. cerevisiae BY4716 growth, OD600, 24 h; higher = more signal, called active from +8 up or from −8 down.
The nature of assay [3]: viability profiling in MM1S myeloma cells – cell-based, resazurin fluorescence, basal, 24 h, PK04 Diversity Set, profiling panel (AID 1174).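 Note: MM1S multiple myeloma cell line.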 The conditions noted are these: higher = more signal, called active from +8 up or from −8 down.
Assay [4] deals with Dihydroorotate dehydrogenase (quinone), mitochondrial (Plasmodium falciparum (isolate 3D7)) (UniProt Q08210). The assay is described as follows: inhibition of P. falciparum DHODH – biochemical, C-terminal His tag, absorbance 600 nm, primary screen (AID 1175).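 Note: recombinant parasite enzyme with a five histidine tag at its C terminus.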 The conditions noted are these: PfDHODH enzyme, DCIP absorbance 600 nm; higher = more signal, called active from +8 up or from −8 down.
Sequence of Dihydroorotate dehydrogenase (quinone), mitochondrial (Plasmodium falciparum (isolate 3D7)) (Q08210 whole entry, looked up): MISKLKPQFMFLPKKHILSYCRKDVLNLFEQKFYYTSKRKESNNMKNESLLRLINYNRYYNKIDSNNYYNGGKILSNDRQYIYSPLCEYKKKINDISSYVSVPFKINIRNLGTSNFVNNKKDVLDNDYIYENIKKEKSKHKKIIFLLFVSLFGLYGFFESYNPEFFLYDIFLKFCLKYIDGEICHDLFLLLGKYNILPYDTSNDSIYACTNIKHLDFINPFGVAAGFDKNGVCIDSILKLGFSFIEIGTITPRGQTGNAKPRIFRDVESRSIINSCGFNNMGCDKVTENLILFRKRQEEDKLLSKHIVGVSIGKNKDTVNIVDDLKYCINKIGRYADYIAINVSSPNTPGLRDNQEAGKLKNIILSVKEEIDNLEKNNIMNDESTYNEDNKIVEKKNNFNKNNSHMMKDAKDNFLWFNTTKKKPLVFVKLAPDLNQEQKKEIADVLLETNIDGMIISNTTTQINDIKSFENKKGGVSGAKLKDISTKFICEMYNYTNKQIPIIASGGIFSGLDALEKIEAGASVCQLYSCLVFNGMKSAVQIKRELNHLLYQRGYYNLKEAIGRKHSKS

Assay [5] in a line: inhibition of PAO1 biofilm formation – strain PAO1, LB-PBS medium, absorbance 600 nm, primary screen (AID 1176). The conditions noted are these: P. aeruginosa PAO1 growth/biofilm, A600, 12 h; higher = more signal.
Assay [6] is described as follows: growth modulation of vineyard yeast isolate – strain RM11-1a, OD600, basal, 24 h, primary screen (AID 1177).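 Note: cultures grown under basal conditions with no added stressor.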 The conditions noted are these: S. cerevisiae RM11-1a growth, OD600, 24 h; higher = more signal, called active from +8 up or from −8 down.
Assay [7] is described as follows: growth of efflux-deficient E. coli DRC39 – strain DRC39, OD650, 24 h, E. coli filamentation inducers, primary screen (AID 1178).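 Note: growth measured as culture turbidity by optical density at 650 nm.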 The conditions noted are these: E. coli DRC39 acrAB, higher = more signal, called active from +8 up or from −8 down.
Assay [8] in a line: growth of efflux-deficient E. coli DRC39 – strain DRC39, OD650, 48 h, E. coli filamentation inducers, primary screen (AID 1179).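 Note: screen aims at cell division blockers that make cells filament.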 The conditions noted are these: E. coli DRC39 delta-acrAB growth, higher = more signal, called active from +8 up or from −8 down.
Assay [9] in a line: viability profiling in RPMI8226 myeloma cells – cell-based, resazurin fluorescence, basal, 24 h, PK04 Diversity Set, profiling panel (AID 1180).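 Note: RPMI8826 multiple myeloma cell line at 5000 cells per well.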 The conditions noted are these: higher = more signal.
In assay [10] the target is E3 ubiquitin-protein ligase XIAP (Homo sapiens) (UniProt P98170). The assay can be described thus: small molecules binding XIAP protein – biophysical, small-molecule microarray, fluorescence 635 nm, primary screen (AID 1181).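 Note: score merges 667 nm emission and signal to noise over triplicate slides.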 The conditions noted are these: higher = more signal.
Sequence of E3 ubiquitin-protein ligase XIAP (Homo sapiens) (P98170 whole entry, looked up, the tested form may be a part): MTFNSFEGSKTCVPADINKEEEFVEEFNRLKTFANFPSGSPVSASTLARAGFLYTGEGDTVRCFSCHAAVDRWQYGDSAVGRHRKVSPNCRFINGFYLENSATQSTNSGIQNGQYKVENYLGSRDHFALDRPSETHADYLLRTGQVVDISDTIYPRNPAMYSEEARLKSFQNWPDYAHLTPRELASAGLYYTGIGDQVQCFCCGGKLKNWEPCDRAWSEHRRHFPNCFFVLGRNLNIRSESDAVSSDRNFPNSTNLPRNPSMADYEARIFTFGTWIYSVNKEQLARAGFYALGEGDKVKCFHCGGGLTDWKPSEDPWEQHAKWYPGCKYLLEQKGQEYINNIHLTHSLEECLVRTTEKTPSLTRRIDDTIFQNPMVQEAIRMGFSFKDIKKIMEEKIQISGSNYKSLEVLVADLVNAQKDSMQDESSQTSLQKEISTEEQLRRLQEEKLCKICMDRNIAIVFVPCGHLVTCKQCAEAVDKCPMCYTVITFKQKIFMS
Assay [11] deals with XIP peptide (Xip251-270) binding. The assay is described as follows: XIP fragment 251-270 binding compounds – biochemical, small-molecule microarray, fluorescence 635/667 nm, 0.1 µg/mL protein, primary screen (AID 1182). The conditions noted are these: fluorescent protein binding, 635 nm, higher = more signal, called active from +8 up or from −8 down.
Another assay has as its system XIP peptide (Xip251-270). The assay can be described thus: compounds binding XIP fragment 251-270 – biochemical, small-molecule microarray, fluorescence 635/667 nm, 0.5 µg/mL protein, primary screen (AID 1183). The conditions noted are these: fluorescence 635 nm, higher = more signal.
The nature of assay [12]: blood-stage malaria parasite viability loss – strain 3D7, DAPI fluorescence, 100 nL, primary screen (AID 1184).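 Note: parasites grown inside human red blood cells in medium with human serum.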 The conditions noted are these: P. falciparum 3D7 growth, 3 d, higher = more signal.
The target of assay [13] is Homeobox protein Hox-A13 (Mus musculus) (UniProt Q62424). The assay can be described thus: disruptors of Hoxa13 oligonucleotide interaction – biochemical, fluorescence polarization, labeled oligonucleotide, primary screen (AID 1185). The conditions noted are these: Hoxa13:DNA binding, 15 min, higher = more signal, called active from +8 up or from −8 down. For orientation: In fluorescence polarisation assays a small probe gives low polarisation when free and higher when bound to something large.
Sequence of Homeobox protein Hox-A13 (Mus musculus) (Q62424 whole entry, looked up): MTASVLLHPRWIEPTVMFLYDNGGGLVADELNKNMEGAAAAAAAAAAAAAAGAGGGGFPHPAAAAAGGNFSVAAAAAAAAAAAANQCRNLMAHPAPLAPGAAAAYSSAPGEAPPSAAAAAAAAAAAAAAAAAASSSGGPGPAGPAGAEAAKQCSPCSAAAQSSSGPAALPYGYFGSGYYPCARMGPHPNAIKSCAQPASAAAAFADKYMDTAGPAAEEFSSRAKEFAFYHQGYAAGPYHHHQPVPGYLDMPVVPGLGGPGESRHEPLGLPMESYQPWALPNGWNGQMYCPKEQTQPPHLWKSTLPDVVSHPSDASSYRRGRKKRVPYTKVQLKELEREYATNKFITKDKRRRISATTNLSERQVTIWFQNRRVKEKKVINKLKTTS

A short description of assay [14]: blockers of DNA damage checkpoint Chk1 activation – imaging, HeLa, hydroxyurea, phospho-Chk1 antibody, percent positive cells, primary screen (AID 1186). The conditions noted are these: hydroxyurea-induced phospho-Chk1 immunofluorescence imaging, higher = more signal.
A short description of assay [15]: blockers of DNA damage checkpoint Chk1 activation – imaging, HeLa, hydroxyurea, phospho-Chk1 nuclear intensity, primary screen (AID 1187). The conditions noted are these: hydroxyurea-induced phospho-Chk1 immunofluorescence imaging, higher = more signal.

Activity calls are given as the source filed them. Unless noted, the rule behind the calls is not given here.

Consider `NC(=O)NCC#Cc1ccc2c(c1)[C@]1(C(=O)N2)[C@H](C(=O)N2CCN(c3ncccn3)CC2)[C@H]2C(=O)O[C@H](c3ccccc3)[C@H](c3ccccc3)N2[C@@H]1c1ccc(O)cc1`, for which the z-score is -0.727 in assay [1]; 1.14 (inactive) in assay [2]; -0.234 (inactive) in [3]; 1.16 (inactive) in [5]; 0.939 (inactive) in [6]; -0.192 (inactive) in [7]. In addition, the z-score in assay [8] was -0.15 (inactive); in assay [9], -1.36; in [12] it was 1.79; in [13], -1.83 (inactive); in assay [14] it was 0.161 (inactive); in assay [15], 0.359 (inactive). For the same compound, the composite z-score in assay [4] is -2.21 (inactive); in assay [10], -0.0577; in assay [11], -0.0728 (inactive); in the assay with XIP peptide (Xip251-270), 0.58.
In the case of `CC(C)N1C(=O)C[C@@](C(=O)NC2CC2)(c2ccc([N+](=O)[O-])cc2)[C@H]1c1ccc(CO)cc1`, the z-score was -0.557 in assay [1]; -0.693 (inactive) in [2]; 0.616 (inactive) in assay [3]; 1.6 (inactive) in assay [5]; -0.437 (inactive) in assay [6]; 0.209 (inactive) in assay [7]. Besides, the z-score was 0.167 (inactive) in [8]; 0.499 in assay [9]; -1.15 in assay [12]; -1.81 (inactive) in [13]; 0.254 (inactive) in assay [14]; 0.529 (inactive) in assay [15]. Further, the composite z-score in [4] is -0.236 (inactive); in assay [10], 0.236; in [11], 0.65 (inactive); with XIP peptide (Xip251-270), 0.396.
`COC(=O)[C@@]1(Cc2ccc(F)cc2)[C@H]2c3cc(C(=O)N(C)C)n(CCc4ccc(OC)c(Br)c4)c3C[C@H]2CN1C(=O)c1ccccc1`: the z-score in assay [1] is -1.73; in assay [2], 0.233 (inactive); in assay [3] it was -8.44 (active); in [5], 2.7 (inactive); in assay [6], 0.399 (inactive); in assay [7] it was -0.893 (inactive). For the same compound, the z-score was -1.49 (inactive) in assay [8]; -5.69 in assay [9]; -1.75 in [12]; -5.01 (inactive) in assay [13]; -0.316 (inactive) in [14]; -0.869 (inactive) in [15]. For the same compound, the composite z-score is -3.85 (inactive) in assay [4], -0.337 in [10], -0.192 (inactive) in assay [11] and 0.167 in the assay on XIP peptide (Xip251-270).
For the compound `CCOC(=O)C1=CC[C@@H](c2ccccc2F)N(S(=O)(=O)c2ccc(C)cc2)[C@H]1c1ccccc1`, the z-score in assay [1] is 0.325; in assay [2], 0.837 (inactive); in assay [3], -0.0773 (inactive); in assay [5], 0.698 (inactive); in assay [6], 0.262 (inactive); in assay [7], -0.308 (inactive). For the same compound, the z-score was -0.35 (inactive) in assay [8]; -0.781 in assay [9]; -2.02 in [12]; 1.41 (inactive) in assay [13]; 0.0286 (inactive) in assay [14]; -0.82 (inactive) in assay [15]. Also, the composite z-score was -0.496 (inactive) in assay [4], -0.195 in [10], -0.0895 (inactive) in [11] and 0.563 with XIP peptide (Xip251-270).
With `[N-]=[N+]=Nc1ccccc1[C@@H]1OC(c2ccc(OCCCO)cc2)=N[C@]1(Cc1ccccc1)C(=O)N1CCCCC1`, the z-score in assay [1] was -0.819; in [2], -0.592 (inactive); in assay [3], -3.26 (inactive); in assay [5], 0.109 (inactive); in [6], 1.08 (inactive); in assay [7] it was 0.241 (inactive). In addition, the z-score in [8] was 0.174 (inactive); in [9], -3.5; in [12], -2.38; in [13], -4.3 (inactive); in assay [14] it was -0.23 (inactive); in assay [15] it was -0.606 (inactive). Also, the composite z-score in assay [4] is -0.128 (inactive); in [10], 0.0512; in [11], 3.82 (inactive); with XIP peptide (Xip251-270), 0.806.
Turning to `CCCCN1CC=CC23O[C@@H]4/C=C\CCC(C)OC(=O)C4[C@H]2C(=O)N(CCCO)[C@@H]3C1=O` (some centres undefined), the z-score was 0.0917 in assay [1]; 1.04 (inactive) in [2]; 0.0853 (inactive) in assay [3]; -0.112 (inactive) in assay [5]; 0.487 (inactive) in assay [6]; 0.0475 (inactive) in [7]. In addition, the z-score was -0.154 (inactive) in assay [8]; 0.79 in assay [9]; 0.544 in assay [12]; -3.97 (inactive) in assay [13]; 0.331 (inactive) in [14]; -0.112 (inactive) in [15]. Further, the composite z-score was -0.0558 (inactive) in assay [4], -0.267 in assay [10], -0.571 (inactive) in assay [11] and 0.214 in the assay with XIP peptide (Xip251-270).
As for `O=C1N(Cc2ccccc2)c2ccccc2C[C@]12N=C(c1ccc(OCCCO)cc1)O[C@@H]2c1ccccc1`, the z-score in assay [1] is -0.658; in assay [2] it was 0.0989 (inactive); in assay [3], -2.55 (inactive); in assay [5], 1.58 (inactive); in assay [6] it was 1.29 (inactive); in [7], 0.223 (inactive). Also, the z-score was -0.2 (inactive) in assay [8]; -2.6 in assay [9]; -2.37 in [12]; -3.59 (inactive) in assay [13]; -0.0747 (inactive) in assay [14]; -0.154 (inactive) in assay [15]. The composite z-score in assay [4] is 0.581 (inactive); in assay [10], -0.135; in assay [11], -0.12 (inactive); with XIP peptide (Xip251-270), 0.59.
`Oc1ccc2cc[n+](Cc3cc4c(cc3Br)OCO4)cc2c1`: the z-score in [1] was -0.269; in assay [2], -0.72 (inactive); in [3], -0.526 (inactive); in assay [5], -0.159 (inactive); in [6], 1.31 (inactive); in assay [7], 0.364 (inactive). Moreover, the z-score in assay [8] was 0.161 (inactive); in [9], -0.135; in [12], 0.0298; in assay [13], -8.63 (active); in assay [14], 0.12 (inactive); in [15], 0.225 (inactive). Further, the composite z-score is -0.625 (inactive) in assay [4], -0.281 in [10], 0.425 (inactive) in assay [11] and 0.135 in the assay with XIP peptide (Xip251-270).
On to `CCOC(=O)C[C@H]1[C@H](OC(=O)c2ccc(C(=O)c3ccccc3)cc2)[C@@H](NC(=O)c2ccc3ccccc3n2)c2cc(OCCCO)ccc2N1C(=O)Cc1ccc(OC)cc1`, for which the z-score in assay [1] was -0.0031; in assay [2], 1.03 (inactive); in assay [3] it was 0.0487 (inactive); in assay [5], -0.75 (inactive); in assay [6], 0.0192 (inactive); in assay [7], -2.25 (inactive). Besides, the z-score in [8] is -2.31 (inactive); in assay [9], 0.131; in [12], -2.69; in assay [13] it was -0.833 (inactive); in [14], -0.824 (inactive); in assay [15], -0.835 (inactive). Further, the composite z-score in assay [4] is -0.0608 (inactive); in assay [10], -0.0961; in [11], -0.667 (inactive); in the assay on XIP peptide (Xip251-270), -0.219.

The values are drawn from PubChem BioAssay.
